Publication PMC7862700, “An all-to-all approach to the identification of sequence-specific readers for epigenetic DNA modifications on cytosine”

Legend:
Test in all cases: DAPPL (digital affinity profiling via proximity ligation, sequencing); 10 mM Tris-HCl pH 7.5, 50 mM NaCl, 1 mM DTT, 4% glycerol, room temperature, 30 min; GST-TFs on glutathione beads, 16-mer random dsDNA library, 0.1% formaldehyde crosslink after washing; high values mean tight binding
FLI1 = target: T1, FLI1 (Homo sapiens, UniProt Q01543 1-452); settings: protein: recombinant; tags: N-terminal GST; dsDNA, one strand shown
T1 sequence: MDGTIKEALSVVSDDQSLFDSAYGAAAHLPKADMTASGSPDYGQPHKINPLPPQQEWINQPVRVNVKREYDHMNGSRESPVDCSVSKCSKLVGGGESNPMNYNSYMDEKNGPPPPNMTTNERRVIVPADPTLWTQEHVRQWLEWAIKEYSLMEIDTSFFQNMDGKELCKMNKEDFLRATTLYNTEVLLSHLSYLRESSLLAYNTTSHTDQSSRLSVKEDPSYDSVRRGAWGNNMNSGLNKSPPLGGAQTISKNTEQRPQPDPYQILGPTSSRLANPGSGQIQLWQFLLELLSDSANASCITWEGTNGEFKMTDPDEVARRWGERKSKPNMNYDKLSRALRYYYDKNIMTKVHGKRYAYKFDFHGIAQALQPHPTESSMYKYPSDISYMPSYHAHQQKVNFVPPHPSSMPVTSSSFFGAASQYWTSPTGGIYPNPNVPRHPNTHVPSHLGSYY
Method in brief: (§1)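 The binding signal reported is, for every hexamer, its read frequency for a factor over its read frequency for the tag-only sample. Reads came from pools of yeast-expressed, GST-fused human transcription factors on glutathione beads, barcoded with DNA and mixed with that sample, which were incubated with 200 nmole of a random double-stranded 16-mer DNA library in Tris/NaCl/DTT/glycerol buffer at room temperature for 30 min. After washing, the pools were crosslinked with 0.1% formaldehyde, proximity-ligated with BsaI/T4 ligase for 1 h at 37 °C, PCR-amplified and sequenced on an Illumina NextSeq500.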

ELK1 = target: T2, ELK1 (Homo sapiens, UniProt P19419 1-428); settings: protein: recombinant; tags: N-terminal GST; dsDNA, one strand shown
T2 sequence: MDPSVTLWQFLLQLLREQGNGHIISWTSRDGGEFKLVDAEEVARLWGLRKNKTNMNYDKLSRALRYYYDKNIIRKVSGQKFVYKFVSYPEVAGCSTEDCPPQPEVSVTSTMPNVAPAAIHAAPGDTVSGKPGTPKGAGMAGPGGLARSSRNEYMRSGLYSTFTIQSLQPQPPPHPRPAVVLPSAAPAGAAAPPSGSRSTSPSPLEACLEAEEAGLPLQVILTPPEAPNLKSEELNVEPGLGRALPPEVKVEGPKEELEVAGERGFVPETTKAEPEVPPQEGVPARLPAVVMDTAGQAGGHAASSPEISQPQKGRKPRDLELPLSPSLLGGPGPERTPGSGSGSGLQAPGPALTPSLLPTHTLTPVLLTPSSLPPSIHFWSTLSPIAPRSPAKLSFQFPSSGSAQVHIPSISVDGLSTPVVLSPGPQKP
Method in brief: as §1

GABPA = target: T3, GABPA (Homo sapiens, UniProt Q06546 1-454); settings: protein: recombinant; tags: N-terminal GST; dsDNA, one strand shown
T3 sequence: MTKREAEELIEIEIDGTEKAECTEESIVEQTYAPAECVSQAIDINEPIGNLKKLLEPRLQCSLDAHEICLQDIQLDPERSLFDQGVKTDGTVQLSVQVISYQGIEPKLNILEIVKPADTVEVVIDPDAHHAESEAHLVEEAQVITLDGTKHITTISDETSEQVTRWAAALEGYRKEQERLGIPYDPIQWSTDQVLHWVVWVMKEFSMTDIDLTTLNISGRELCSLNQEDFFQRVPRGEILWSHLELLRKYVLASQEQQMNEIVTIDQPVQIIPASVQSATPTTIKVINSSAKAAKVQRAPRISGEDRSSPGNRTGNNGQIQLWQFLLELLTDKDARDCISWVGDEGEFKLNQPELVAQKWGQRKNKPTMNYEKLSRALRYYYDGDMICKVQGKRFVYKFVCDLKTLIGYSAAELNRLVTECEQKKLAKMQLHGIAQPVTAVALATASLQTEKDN
Method in brief: as §1

ERG = target: T4, ERG (Homo sapiens, UniProt P11308 1-479); settings: protein: recombinant; tags: N-terminal GST; dsDNA, one strand shown
T4 sequence: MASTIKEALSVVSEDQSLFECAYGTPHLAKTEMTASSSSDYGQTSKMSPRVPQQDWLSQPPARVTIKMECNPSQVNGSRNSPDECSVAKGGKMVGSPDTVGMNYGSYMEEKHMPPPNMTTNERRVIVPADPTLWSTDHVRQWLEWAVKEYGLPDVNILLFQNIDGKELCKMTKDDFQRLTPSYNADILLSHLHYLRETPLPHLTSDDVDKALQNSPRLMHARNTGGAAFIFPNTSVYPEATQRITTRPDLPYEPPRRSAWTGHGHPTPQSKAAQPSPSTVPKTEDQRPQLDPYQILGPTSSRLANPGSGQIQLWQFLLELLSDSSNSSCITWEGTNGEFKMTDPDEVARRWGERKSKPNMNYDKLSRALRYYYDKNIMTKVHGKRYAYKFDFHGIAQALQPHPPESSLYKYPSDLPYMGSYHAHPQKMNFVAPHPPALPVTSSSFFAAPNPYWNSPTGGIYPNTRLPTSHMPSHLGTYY
Method in brief: as §1

ELF1 = ELF1 (Homo sapiens, UniProt P32519 1-619); settings: protein: recombinant; tags: N-terminal GST; dsDNA, one strand shown
Method in brief: as §1

EHF = target: T5, EHF (Homo sapiens, UniProt Q9NZC4 1-300); settings: protein: recombinant; tags: N-terminal GST; dsDNA, one strand shown
T5 sequence: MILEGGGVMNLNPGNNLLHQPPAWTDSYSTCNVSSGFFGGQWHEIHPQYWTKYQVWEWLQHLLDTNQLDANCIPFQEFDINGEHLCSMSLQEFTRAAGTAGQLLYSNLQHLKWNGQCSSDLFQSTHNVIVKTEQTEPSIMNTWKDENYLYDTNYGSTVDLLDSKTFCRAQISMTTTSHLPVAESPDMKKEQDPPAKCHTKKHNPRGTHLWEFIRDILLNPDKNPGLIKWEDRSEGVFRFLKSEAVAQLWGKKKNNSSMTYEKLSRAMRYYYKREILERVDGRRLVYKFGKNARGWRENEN
Method in brief: as §1

SPI1 = SPI1 (Homo sapiens, UniProt P17947 1-270); settings: protein: recombinant; tags: N-terminal GST; dsDNA, one strand shown
Method in brief: as §1

SPIB = SPIB (Homo sapiens, UniProt Q01892 1-262); settings: protein: recombinant; tags: N-terminal GST; dsDNA, one strand shown
Method in brief: as §1

ELK3 = target: T6, ELK3 (Homo sapiens, UniProt P41970 1-407); settings: protein: recombinant; tags: N-terminal GST; dsDNA, one strand shown
T6 sequence: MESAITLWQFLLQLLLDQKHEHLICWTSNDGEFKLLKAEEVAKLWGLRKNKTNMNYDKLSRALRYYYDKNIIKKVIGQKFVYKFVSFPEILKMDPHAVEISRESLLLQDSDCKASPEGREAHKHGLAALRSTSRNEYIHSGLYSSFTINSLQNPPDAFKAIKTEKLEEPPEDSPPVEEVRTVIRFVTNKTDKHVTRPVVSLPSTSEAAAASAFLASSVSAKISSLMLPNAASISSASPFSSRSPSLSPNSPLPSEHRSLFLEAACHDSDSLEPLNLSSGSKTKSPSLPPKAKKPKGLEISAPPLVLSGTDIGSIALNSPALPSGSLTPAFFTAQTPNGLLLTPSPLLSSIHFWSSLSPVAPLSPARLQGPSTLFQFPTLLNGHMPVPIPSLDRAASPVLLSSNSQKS
Method in brief: as §1

FEV = target: T7, FEV (Homo sapiens, UniProt Q99581 1-238); settings: protein: recombinant; tags: N-terminal GST; dsDNA, one strand shown
T7 sequence: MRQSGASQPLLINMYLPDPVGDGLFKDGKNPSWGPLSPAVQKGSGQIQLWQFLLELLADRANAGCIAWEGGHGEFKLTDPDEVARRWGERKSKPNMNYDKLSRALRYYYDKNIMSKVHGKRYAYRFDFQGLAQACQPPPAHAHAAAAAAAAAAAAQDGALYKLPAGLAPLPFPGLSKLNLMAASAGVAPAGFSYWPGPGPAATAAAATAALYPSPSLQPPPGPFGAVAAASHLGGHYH
Method in brief: as §1

ETV5 = ETV5 (Homo sapiens, UniProt P41161 1-510); settings: protein: recombinant; tags: N-terminal GST; dsDNA, one strand shown
Method in brief: as §1

HSF1 = HSF1 (Homo sapiens, UniProt Q00613 1-529); settings: protein: recombinant; tags: N-terminal GST; chain copies: 3; dsDNA, one strand shown
Method in brief: as §1

SPIC = target: T8, SPIC (Homo sapiens, UniProt Q8N5J4 1-248); settings: protein: recombinant; tags: N-terminal GST; dsDNA, one strand shown
T8 sequence: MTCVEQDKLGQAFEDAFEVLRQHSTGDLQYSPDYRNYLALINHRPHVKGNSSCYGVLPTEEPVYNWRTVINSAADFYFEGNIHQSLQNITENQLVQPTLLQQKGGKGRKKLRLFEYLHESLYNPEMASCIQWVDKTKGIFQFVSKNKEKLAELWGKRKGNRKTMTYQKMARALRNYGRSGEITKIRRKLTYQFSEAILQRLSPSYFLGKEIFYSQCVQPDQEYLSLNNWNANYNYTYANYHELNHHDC
Method in brief: as §1

ELF4 = ELF4 (Homo sapiens, UniProt Q99607 1-663); settings: protein: recombinant; tags: N-terminal GST; dsDNA, one strand shown
Method in brief: as §1

ELK4 = target: T9, ELK4 (Homo sapiens, UniProt P28324-2 1-405); settings: protein: recombinant; tags: N-terminal GST; dsDNA, one strand shown
T9 sequence: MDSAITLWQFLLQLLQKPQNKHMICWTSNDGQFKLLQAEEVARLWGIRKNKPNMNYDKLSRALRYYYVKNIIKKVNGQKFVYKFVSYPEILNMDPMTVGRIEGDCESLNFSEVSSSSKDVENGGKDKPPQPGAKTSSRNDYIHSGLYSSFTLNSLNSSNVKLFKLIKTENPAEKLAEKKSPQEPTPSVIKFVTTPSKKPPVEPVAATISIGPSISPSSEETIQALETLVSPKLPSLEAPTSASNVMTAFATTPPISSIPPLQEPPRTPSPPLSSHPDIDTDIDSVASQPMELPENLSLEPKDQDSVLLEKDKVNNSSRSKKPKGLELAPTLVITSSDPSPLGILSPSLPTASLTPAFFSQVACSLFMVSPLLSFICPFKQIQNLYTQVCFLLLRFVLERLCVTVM
Method in brief: as §1

ETV2 = target: T10, ETV2 (Homo sapiens, UniProt O00321 1-342); settings: protein: recombinant; tags: N-terminal GST; dsDNA, one strand shown
T10 sequence: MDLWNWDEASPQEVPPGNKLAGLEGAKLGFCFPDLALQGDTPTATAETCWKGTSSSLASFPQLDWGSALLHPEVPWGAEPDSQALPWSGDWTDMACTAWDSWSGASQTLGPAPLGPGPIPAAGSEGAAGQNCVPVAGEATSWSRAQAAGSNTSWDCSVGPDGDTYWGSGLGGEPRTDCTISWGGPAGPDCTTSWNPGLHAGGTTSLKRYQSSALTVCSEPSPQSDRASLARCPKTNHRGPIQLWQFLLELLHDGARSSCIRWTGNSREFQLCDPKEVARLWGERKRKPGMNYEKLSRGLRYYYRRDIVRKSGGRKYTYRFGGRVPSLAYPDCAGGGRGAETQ
Method in brief: as §1

ELF3 = target: T11, ELF3 (Homo sapiens, UniProt P78545 1-371); settings: protein: recombinant; tags: N-terminal GST; dsDNA, one strand shown
T11 sequence: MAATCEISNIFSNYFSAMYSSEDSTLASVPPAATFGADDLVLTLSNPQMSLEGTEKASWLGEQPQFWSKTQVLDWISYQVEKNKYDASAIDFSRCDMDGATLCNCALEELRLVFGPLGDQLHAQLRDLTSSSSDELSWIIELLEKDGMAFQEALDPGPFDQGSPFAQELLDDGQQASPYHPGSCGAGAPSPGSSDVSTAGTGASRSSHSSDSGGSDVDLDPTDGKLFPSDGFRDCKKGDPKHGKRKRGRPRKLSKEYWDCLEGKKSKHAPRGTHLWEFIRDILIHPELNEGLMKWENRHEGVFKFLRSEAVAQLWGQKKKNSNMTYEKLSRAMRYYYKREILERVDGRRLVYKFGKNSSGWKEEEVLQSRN
Method in brief: as §1

CRX = CRX (Homo sapiens, UniProt O43186 1-299); settings: protein: recombinant; tags: N-terminal GST; dsDNA, one strand shown
Method in brief: as §1

ETV1 = ETV1 (Homo sapiens, UniProt P50549 1-477); settings: protein: recombinant; tags: N-terminal GST; dsDNA, one strand shown
Method in brief: as §1

ELF4, sequence (Q99607 whole entry): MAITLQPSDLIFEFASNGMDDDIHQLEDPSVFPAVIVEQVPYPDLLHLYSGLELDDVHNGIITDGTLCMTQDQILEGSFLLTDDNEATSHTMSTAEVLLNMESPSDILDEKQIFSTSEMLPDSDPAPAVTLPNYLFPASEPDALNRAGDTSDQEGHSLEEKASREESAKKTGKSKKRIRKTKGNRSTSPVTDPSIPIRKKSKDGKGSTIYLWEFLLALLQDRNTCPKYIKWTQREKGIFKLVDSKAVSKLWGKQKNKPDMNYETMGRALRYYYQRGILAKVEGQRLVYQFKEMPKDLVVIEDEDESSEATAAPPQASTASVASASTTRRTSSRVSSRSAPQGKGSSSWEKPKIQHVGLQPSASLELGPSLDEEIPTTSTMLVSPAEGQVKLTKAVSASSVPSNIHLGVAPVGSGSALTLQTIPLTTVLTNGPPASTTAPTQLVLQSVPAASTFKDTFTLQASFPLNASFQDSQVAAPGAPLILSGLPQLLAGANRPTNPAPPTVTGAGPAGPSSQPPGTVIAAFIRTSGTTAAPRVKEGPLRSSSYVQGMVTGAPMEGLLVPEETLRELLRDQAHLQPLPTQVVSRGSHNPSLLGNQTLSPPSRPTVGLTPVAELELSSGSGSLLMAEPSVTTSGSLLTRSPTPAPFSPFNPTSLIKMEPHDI
ETV5, sequence (P41161 whole entry): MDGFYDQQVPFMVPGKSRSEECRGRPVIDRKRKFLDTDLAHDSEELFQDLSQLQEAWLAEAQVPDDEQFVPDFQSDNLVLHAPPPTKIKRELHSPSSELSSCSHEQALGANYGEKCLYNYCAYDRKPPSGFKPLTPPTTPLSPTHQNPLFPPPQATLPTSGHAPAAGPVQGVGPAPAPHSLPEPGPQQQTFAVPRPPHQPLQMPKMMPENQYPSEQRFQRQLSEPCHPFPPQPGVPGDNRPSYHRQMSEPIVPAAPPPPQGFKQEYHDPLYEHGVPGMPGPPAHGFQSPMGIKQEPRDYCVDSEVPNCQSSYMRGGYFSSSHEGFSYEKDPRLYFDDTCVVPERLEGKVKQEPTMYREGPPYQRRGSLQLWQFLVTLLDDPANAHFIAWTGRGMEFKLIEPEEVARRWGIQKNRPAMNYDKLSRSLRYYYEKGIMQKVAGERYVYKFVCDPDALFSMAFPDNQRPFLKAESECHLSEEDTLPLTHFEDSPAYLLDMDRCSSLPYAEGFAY
HSF1, sequence (Q00613 whole entry): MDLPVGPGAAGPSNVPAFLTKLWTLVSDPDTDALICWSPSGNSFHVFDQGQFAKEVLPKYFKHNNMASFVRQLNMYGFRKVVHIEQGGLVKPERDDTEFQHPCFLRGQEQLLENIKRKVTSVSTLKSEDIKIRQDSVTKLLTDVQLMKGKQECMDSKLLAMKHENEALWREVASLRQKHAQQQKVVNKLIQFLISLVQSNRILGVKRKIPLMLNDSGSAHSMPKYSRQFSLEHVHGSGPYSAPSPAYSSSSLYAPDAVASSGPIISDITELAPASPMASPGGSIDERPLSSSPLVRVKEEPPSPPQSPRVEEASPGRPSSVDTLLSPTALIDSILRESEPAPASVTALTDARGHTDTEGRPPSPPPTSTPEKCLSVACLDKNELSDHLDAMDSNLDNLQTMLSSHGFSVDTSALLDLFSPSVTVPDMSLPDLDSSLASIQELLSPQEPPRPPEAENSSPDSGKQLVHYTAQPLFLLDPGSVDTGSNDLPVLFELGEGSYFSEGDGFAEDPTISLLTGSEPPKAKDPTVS
ELF1, sequence (P32519 whole entry): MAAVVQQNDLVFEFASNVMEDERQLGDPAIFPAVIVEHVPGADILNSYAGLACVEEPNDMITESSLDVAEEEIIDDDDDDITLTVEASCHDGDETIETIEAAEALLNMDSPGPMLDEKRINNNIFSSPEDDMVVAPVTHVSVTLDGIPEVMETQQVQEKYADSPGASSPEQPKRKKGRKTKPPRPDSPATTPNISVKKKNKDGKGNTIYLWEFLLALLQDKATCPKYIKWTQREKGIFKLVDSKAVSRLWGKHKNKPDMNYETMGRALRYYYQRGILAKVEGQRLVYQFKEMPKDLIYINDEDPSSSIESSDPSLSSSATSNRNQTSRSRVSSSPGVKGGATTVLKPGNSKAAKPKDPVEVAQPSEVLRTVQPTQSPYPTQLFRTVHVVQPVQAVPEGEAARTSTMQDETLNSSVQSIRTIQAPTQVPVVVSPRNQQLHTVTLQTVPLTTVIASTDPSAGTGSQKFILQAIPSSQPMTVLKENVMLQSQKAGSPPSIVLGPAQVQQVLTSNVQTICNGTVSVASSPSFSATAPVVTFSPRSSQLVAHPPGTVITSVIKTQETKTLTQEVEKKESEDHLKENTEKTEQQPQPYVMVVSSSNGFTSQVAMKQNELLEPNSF
ETV1, sequence (P50549 whole entry): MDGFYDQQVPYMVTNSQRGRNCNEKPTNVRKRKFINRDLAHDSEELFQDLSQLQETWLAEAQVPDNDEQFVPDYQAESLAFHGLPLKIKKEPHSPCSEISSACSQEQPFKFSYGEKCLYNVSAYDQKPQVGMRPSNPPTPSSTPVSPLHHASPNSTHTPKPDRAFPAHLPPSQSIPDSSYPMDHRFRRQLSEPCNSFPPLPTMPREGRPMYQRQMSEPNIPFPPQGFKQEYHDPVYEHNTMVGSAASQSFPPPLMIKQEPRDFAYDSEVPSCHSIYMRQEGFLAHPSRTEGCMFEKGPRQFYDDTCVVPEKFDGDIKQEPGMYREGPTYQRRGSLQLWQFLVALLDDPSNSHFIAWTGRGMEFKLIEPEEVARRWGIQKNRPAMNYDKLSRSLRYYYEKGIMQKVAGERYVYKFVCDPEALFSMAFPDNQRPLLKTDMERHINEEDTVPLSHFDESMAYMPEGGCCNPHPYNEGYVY
SPIB, sequence (Q01892 whole entry): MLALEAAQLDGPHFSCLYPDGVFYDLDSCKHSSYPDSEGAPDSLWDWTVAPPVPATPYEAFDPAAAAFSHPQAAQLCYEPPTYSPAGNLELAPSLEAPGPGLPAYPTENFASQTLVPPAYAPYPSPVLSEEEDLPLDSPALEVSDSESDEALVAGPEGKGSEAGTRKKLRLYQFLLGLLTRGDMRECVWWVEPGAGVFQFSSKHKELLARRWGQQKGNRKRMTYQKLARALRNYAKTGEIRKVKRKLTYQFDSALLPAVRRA
CRX, sequence (O43186 whole entry): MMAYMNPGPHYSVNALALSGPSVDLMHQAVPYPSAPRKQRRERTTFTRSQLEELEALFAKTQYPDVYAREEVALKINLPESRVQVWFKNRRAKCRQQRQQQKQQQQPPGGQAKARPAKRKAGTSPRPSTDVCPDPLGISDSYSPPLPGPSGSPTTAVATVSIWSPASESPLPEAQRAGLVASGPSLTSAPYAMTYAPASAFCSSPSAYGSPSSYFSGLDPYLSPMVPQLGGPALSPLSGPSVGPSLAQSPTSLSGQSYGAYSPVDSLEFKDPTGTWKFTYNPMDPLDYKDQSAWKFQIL

## CCTCAA
FLI1
  binding signal: 1.47 fold enrichment (6-mer frequency, TF over GST control)
ELK1
  binding signal: 1.32 fold enrichment (6-mer frequency, TF over GST control)
GABPA
  binding signal: 1.46 fold enrichment (6-mer frequency, TF over GST control)
ERG
  binding signal: 1.26 fold enrichment (6-mer frequency, TF over GST control)
ELF1
  binding signal: 1.32 fold enrichment (6-mer frequency, TF over GST control)
EHF
  binding signal: 1.39 fold enrichment (6-mer frequency, TF over GST control)
SPI1
  binding signal: 1.55 fold enrichment (6-mer frequency, TF over GST control)
SPIB
  binding signal: 1.42 fold enrichment (6-mer frequency, TF over GST control)
ELK3
  binding signal: 1.44 fold enrichment (6-mer frequency, TF over GST control)
FEV
  binding signal: 1.42 fold enrichment (6-mer frequency, TF over GST control)
ETV5
  binding signal: 1.42 fold enrichment (6-mer frequency, TF over GST control)
HSF1
  binding signal: 1.2 fold enrichment (6-mer frequency, TF over GST control)
SPIC
  binding signal: 1.46 fold enrichment (6-mer frequency, TF over GST control)
ELF4
  binding signal: 1.38 fold enrichment (6-mer frequency, TF over GST control)
ELK4
  binding signal: 1.35 fold enrichment (6-mer frequency, TF over GST control)
ETV2
  binding signal: 1.61 fold enrichment (6-mer frequency, TF over GST control)
ELF3
  binding signal: 1.54 fold enrichment (6-mer frequency, TF over GST control)
CRX
  binding signal: 1.15 fold enrichment (6-mer frequency, TF over GST control)
ETV1
  binding signal: 1.42 fold enrichment (6-mer frequency, TF over GST control)
